Measurements from the supplement of paper PMC11150407.
Where a name gives a salt, the structure may show the parent alone. About 180 (8.6%) of roughly 2,100 compounds showed an effect of 50% or more. The list comes from a sample in which strong results are over-represented; it also holds similar structures and randomly drawn compounds.

What follows are compounds tested on MOLM1 and UCSD/AML1 (averaged) (assay: cell viability relative to DMSO control (POC); higher = less growth inhibition). Conditions: 1 µM; 72 h.
Procedure: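 Primary viability screen in the 3q26 EVI1-high AML cell lines MOLM1 and UCSD/AML1 (1.5e3 cells/well, 384-well), compounds at 1 uM for 72 h. ATP CellTiter-Glo read-out given as percent of viable cells over DMSO control (POC), averaged over duplicates. DMSO was the negative control and 5 uM etoposide the positive control. This mapping covers the MicroSource Spectrum and Selleck anticancer libraries (drug names).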

Row | SMILES | cell viability [%]
1 | Cc1[nH]c(/C=C2\C(=O)Nc3ccc(S(=O)(=O)N(C)c4cccc(Cl)c4)cc32)c(C)c1C(=O)N1CCN(C)CC1 | 62.8
2 | CCN(CC)CCNC(=O)c1c(C)[nH]c(/C=C2\C(=O)Nc3ccc(F)cc32)c1C [Sunitinib Malate (Sutent)] | 32.9
3 | Cc1[nH]c(/C=C2\C(=O)Nc3ccc(S(=O)(=O)Cc4c(Cl)cccc4Cl)cc32)c(C)c1C(=O)N1CCC[C@@H]1CN1CCCC1 | 92.1
4 | CC(=O)Oc1cc(-c2coc3cc(OC(C)=O)c(OC(C)=O)c(OC(C)=O)c3c2=O)cc(OC(C)=O)c1OC(C)=O | 93.9
5 | CC(=O)O[C@@H]1CC2C(C)(C)[C@H](O)C=C[C@]2(C)C2CC[C@@]3(C)[C@H](c4ccoc4)OC(=O)C4OC43[C@@]21C (stereo partly drawn) | 98.8
6 | O=c1c2ccccc2oc2ccccc12 | 101
7 | CC(=O)Nc1nc(C)c(-c2ccc(Cl)c(S(=O)(=O)NCCO)c2)s1 | 56.6
8 | Nc1ccccc1NC(=O)c1ccc(CNc2nccc(-c3cccnc3)n2)cc1 [Mocetinostat (MGCD0103)] | 4.85
9 | O=C(CCNNC(=O)c1ccncc1)NCc1ccccc1 | 90.2
10 | O=C(NCO)c1cccnc1 | 106
11 | Nc1ccccc1NC(=O)c1ccc(CNC(=O)OCc2cccnc2)cc1 [Entinostat (MS-275, SNDX-275)] | 12.6
12 | COc1c2ccoc2c(OC)c2oc(=O)ccc12 | 115
13 | CC(NC(=O)c1ccccc1/N=C/c1c(O)ccc2ccccc12)c1ccccc1 (stereo not drawn) [Sirtinol] | 103
14 | CCc1cc(C(N)=S)ccn1 | 97.8
15 | CCc1ccc2c(O)c3c(cc2c1C(=O)OC)C(=O)c1c(O)ccc(O)c1C3=O | 102
16 | NC(=O)c1ccc(I)c([N+](=O)[O-])c1 [Iniparib (BSI-201)] | 103
17 | C[C@H]1COC2=C1C(=O)C(=O)c1c2ccc2c1CCCC2(C)C | 97.7
18 | C=C1C(=O)O[C@@H]2C[C@@]3(C)CCC[C@H](C)C3=C[C@H]12 | 74
19 | COc1cccc(O)c1O | 110
20 | C=CCn1c(=O)c2cnc(Nc3ccc(N4CCN(C)CC4)cc3)nc2n1-c1cccc(C(C)(C)O)n1 | 19.2
21 | CO[C@@H](C(=O)N1Cc2[nH]nc(NC(=O)c3ccc(N4CCN(C)CC4)cc3)c2C1)c1ccccc1 | 13.4

Row | SMILES | cell viability [%]
22 | CC(C(=O)O)[C@H]1CCC2C3CC=C4C[C@@H](O)CC[C@]4(C)C3CC[C@@]21C (stereo partly drawn) [3beta-HYDROXY-23,24-BISNORCHOL-5-ENIC ACID] | 109
23 | CNCc1ccccc1 | 104
24 | C=CC1=C(C)/C(=C/c2[nH]c(Cc3[nH]c(/C=C4\NC(=O)C(C)=C4C=C)c(C)c3CCC(=O)O)c(CCC(=O)O)c2C)NC1=O | 91.9
25 | C=CC(C)(O)CCC=C(C)CCC=C(C)C (mixture of isomers) | 93.6
26 | COc1cc(OC)c(/C=C/S(=O)(=O)Cc2ccc(OC)c(NCC(=O)O)c2)c(OC)c1 | 41.4
27 | NCCC(O)(P(=O)(O)O)P(=O)(O)O [Pamidronate Disodium] | 79.9
28 | COc1cc2c(cc1OC)Cc1cc(OC)c(OC)cc1Cc1cc(OC)c(OC)cc1C2 | 113
29 | CC1=CC(=O)C(C(C)C)=CC1=O | 97.2
30 | CC[C@@]1(O)C(=O)OCc2c1cc1n(c2=O)Cc2cc3cc(O)ccc3nc2-1 | 7.32
31 | CCc1c2c(nc3ccc(OC(=O)N4CCC(N5CCCCC5)CC4)cc13)-c1cc3c(c(=O)n1C2)COC(=O)[C@]3(O)CC [Irinotecan] | 13
32 | CCc1c2c(nc3ccc(OC(=O)N4CCC(N5CCCCC5)CC4)cc13)-c1cc3c(c(=O)n1C2)COC(=O)[C@]3(O)CC [Irinotecan HCl Trihydrate (Campto)] | 15.9
33 | CC[C@@]1(O)C(=O)OCc2c1cc1n(c2=O)Cc2cc3c(CN(C)C)c(O)ccc3nc2-1 [Topotecan HCl] | 2.12
34 | COc1cc(/C=C/CO)ccc1O | 87.7
35 | O=C(O)/C=C/C=C/c1ccc2c(c1)OCO2 | 109
36 | CC(=O)O[C@@H]1C[C@@]2(C)C(CC[C@@H]2C(C)=O)C2CCC3=CC(=O)CC[C@]3(C)C21 (stereo partly drawn) | 91.1
37 | CC(N)C12CC3CC(CC(C3)C1)C2 (stereo not drawn) | 105
38 | COc1cc2c(cc1OC)C1(O)C(=O)c3ccc(O)c(C(=O)O)c3OC1CO2 (stereo not drawn) | 101
39 | COc1ccc2c(c1OC)OC[C@@H](c1ccc(OC)c(OC)c1OC)C2 | 113
40 | COc1cc(C)c(C(=O)Oc2cc(C)c(C(=O)O)c(O)c2C)c(O)c1C=O | 91.2
41 | C[C@H](N)C(=O)NC(Cc1ccccc1)C(=O)O (mixture of isomers) | 100
42 | CC1(C)CC2C1CC[C@]1(C)CCC3C(C(=O)O)CC(=O)O[C@@]32C1 (stereo partly drawn) [3-HYDROXY-4-(SUCCIN-2-YL)-CARYOLANE delta-LACTONE] | 103

Row | SMILES | cell viability [%]
43 | C[C@@H]1C(=O)O[C@H]2C[C@@]34[C@H]5C[C@@H](C(C)(C)C)[C@]36[C@@H](OC(=O)[C@@H]6O)O[C@@]4(C(=O)O5)[C@]21O | 94.4
44 | COc1ccc([C@@H](C)C(=O)c2ccc(O)cc2O)cc1 | 112
45 | CC1(COc2ccc3c(c2)ncn3-c2ccc3cccc(N4CCC(N)CC4)c3n2)COC1 | 29.2
46 | C[C@@]12CCc3occc3[C@H]1CC[C@@]13C[C@@H](CC[C@H]12)[C@@](O)(CO)C3 | 89.6
47 | COc1c(-c2ccccc2)oc2c(ccc3occc32)c1=O | 97.3
48 | O[C@H]1[C@H](O)[C@@H](O)C2OC[C@H]1O2 | 110
49 | COc1ccc(-c2ccc3c(N4CCOC[C@@H]4C)nc(N4CCOC[C@@H]4C)nc3n2)cc1CO | 23.6
50 | COc1ccc(-c2ccc3c(N4CCOCC4)nc(N4C[C@@H](C)O[C@@H](C)C4)nc3n2)cc1CO | 30.1
51 | O=C(O)C(S)C(S)C(=O)O (stereo not drawn) | 115
52 | O=C1c2ccccc2C(=O)c2c1ccc(O)c2O | 95.7
53 | COc1ccc2c(=O)c(-c3cc4c(cc3OC)OCO4)coc2c1 | 99.7
54 | COc1ccc(-c2c(O)c3c(OC)c4c(cc3oc2=O)OC(C)(C)C=C4)cc1 | 93.5
55 | CC[C@H](/C=C/[C@@H](C)[C@H]1CC[C@H]2[C@@H]3CC=C4C[C@@H](O)CC[C@]4(C)[C@H]3CC[C@]12C)C(C)C | 107
56 | CC(C)=CCCC1(C)C=Cc2c(O)c3c(c(CC=C(C)C)c2O1)OC12C(=CCCC1C(C)(C)O[C@@]2(C/C=C(\C)C(=O)O)C(=O)O)C3=O (stereo partly drawn) | 103
57 | CC(C)C1=CC2=CC[C@@H]3[C@](C)(CCC[C@@]3(C)C(=O)O)[C@H]2CC1 | 103
58 | CC(=O)O[C@H]1C[C@@H](OC(C)=O)C(C)(C)[C@@H]2C[C@@H](OC(C)=O)[C@]3(C)[C@H](CC[C@@]4(C)[C@H](c5ccoc5)OC(=O)[C@H]5O[C@@]534)[C@@]12C | 83.3
59 | COc1ccc(-c2cc(=O)c3c(O)c(OC)c(O[C@@H]4O[C@H](CO[C@@H]5O[C@@H](C)[C@H](O)[C@@H](O)[C@H]5O)[C@@H](O)[C@H](O)[C@H]4O)cc3o2)cc1 | 101
60 | CC(C)C[C@H](NC(=O)[C@H](Cc1ccccc1)NC(=O)c1cnccn1)B(O)O [Bortezomib (Velcade)] | 0.861
61 | CC(C)C[C@H](NC(=O)[C@@H](O)[C@H](N)Cc1ccccc1)C(=O)O [Ubenimex (Bestatin)] | 66.5
62 | CSCCC(N)C(=O)NC(CC(C)C)C(=O)NC(Cc1ccccc1)C(=O)O (stereo not drawn) | 97.7
63 | COc1ccc(-c2cc(=O)c3c(OC)c(OC)c(OC)c(OC)c3o2)cc1OC | 75.6

Row | SMILES | cell viability [%]
64 | C[C@H]1COC2(CCN(c3nc(=O)c4cc(C(F)(F)F)cc([N+](=O)[O-])c4s3)CC2)O1 (racemic) [BTZ043 racemate] | 83.5
65 | Nc1ccn([C@@H]2O[C@H](CO)[C@@H](O)[C@@H]2O)c(=O)n1 | 8.69
66 | C[N+](C)(C)CCOP(=O)(O)OP(=O)([O-])OC[C@H]1O[C@@H](n2ccc(N)nc2=O)[C@H](O)[C@@H]1O | 85.3
67 | N=c1ccn2c(n1)O[C@H]1[C@H](O)[C@@H](CO)O[C@H]12 | 5.77
68 | O=c1[nH]cnc2c1ncn2[C@@H]1O[C@H](CO)[C@@H](O)[C@H]1O | 109
69 | NC(=O)c1ncn([C@@H]2O[C@H](CO)[C@@H](O)[C@H]2O)c1N | 119
70 | Nc1ccn([C@@H]2O[C@H](CO)[C@@H](O)[C@@H]2O)c(=O)n1 [Cytarabine] | 7.02
71 | Nc1ccn([C@@H]2O[C@H](CO)[C@@H](O)C2(F)F)c(=O)n1 [Gemcitabine (Gemzar)] | 8.79
72 | Nc1ccn([C@@H]2O[C@H](CO)[C@@H](O)C2(F)F)c(=O)n1 [Gemcitabine HCl (Gemzar)] | 10.8
73 | NC(=O)c1ncn([C@@H]2O[C@H](CO)[C@@H](O)[C@H]2O)n1 | 94.7
74 | COC(=O)[C@H](OC(C)=O)[C@H]1C(C)(C)[C@H](OC(C)=O)[C@@H]2CC3=C4CC(=O)O[C@@H](c5ccoc5)[C@]4(C)CC[C@@H]3[C@@]1(C)C2=O | 94.8
75 | COc1cc2c(cc1OC)C(=O)OC2 | 103
76 | COc1ccc2c(c1)OC[C@@H](Cc1ccc(OC)c(OC)c1)[C@H]2O | 96.9
77 | CC(=O)O[C@@H]1CC2C(C)(C)C(=O)C3OC3[C@]2(C)C2CC[C@@]3(C)[C@H](c4ccoc4)OC(=O)C4OC43[C@@]21C (stereo partly drawn) | 95.3
78 | CC(C)c1c(O)ccc2c1CCC1[C@@](C)(C=O)CCC[C@]21C (stereo partly drawn) | 96.4
79 | C[C@@H]1CC[C@@]2(OC1)O[C@H]1C[C@H]3[C@@H]4CC[C@@H]5C[C@@H](O)CC[C@]5(C)[C@H]4CC[C@]3(C)[C@H]1[C@@H]2C | 97.4
80 | CN(NC(=O)CC(=O)NN(C)C(=S)c1ccccc1)C(=S)c1ccccc1 [Elesclomol] | 1.23
81 | O=C(OOC(=O)c1ccccc1)c1ccccc1 | 101
82 | O=C(CC(=O)c1ccccc1)c1ccccc1 | 80.9
83 | CCCCCCCCCCCCCCCCCCOCC(O)CO (stereo not drawn) | 85
